Usually viability stands for a read-out of living cells in per cent, often relative to untreated cells.

The structures appear in SMILES notation.

This assay is described as follows: Her2 expression decrease, cell viability multiplex – SKBR3 breast tumor cells, AlphaScreen, ATP viability, primary screen (AID 461).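 Note: percent of carrier control wells set as 100% viability.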 The note with it: SKBR3 Her2 protein level, 18-24 h, measured here: SKBR3 viability, ATP luminescence, at 10 µM. (In Alpha technology, singlet oxygen from a donor bead excites a nearby acceptor bead.)
For the compound `COc1cccc(C2=NOC(C(=O)N3CCN(c4ccccc4)CC3)C2)c1OC` (stereo not given), the viability stood at 104%.

Regarding `O=C(Nc1ccc2c(c1)OCO2)c1ccc(CN2CCOCC2)cc1`, the viability was 97.5%.

In the case of `O=C(Cn1nc(Cc2ccncc2)c2ccccc2c1=O)N1CCc2ccccc2C1`, the viability was found to be 83%.

For the compound `CCOCCCNC(=O)c1ccc2c(c1)N(Cc1ccccc1)C(=O)CS2=O` (stereo not given), the viability was 104%.

For `CS(=O)(=O)Nc1ccccc1C(=O)O`, the viability was found to be 102%.

Regarding `CCOC(=O)N1CCC(Nc2ncnc3c2cnn3-c2ccc(C)cc2C)CC1`, the viability was found to be 86%.

On to `CC1(C)C(c2ccccc2)=NC(c2ccccc2)N1O` (stereo not given), for which the viability is 86.5%.

Turning to `O=C(CS(=O)(=O)Cc1ccccc1)Nc1nc2ccccc2s1`, the viability was found to be 104%.

As to `CCOC(=O)N1CCN(C(=O)COc2ccc(S(=O)(=O)NC(C)C)cc2)CC1`, the viability was found to be 96%.

For the compound `COc1ccc(N2CCN(CCNC(=O)CCS(=O)(=O)c3cccc4nsnc34)CC2)cc1`, the viability turned out to be 90%.

Regarding `COc1cccc(C2CC(=O)Nc3c2c(=O)n(C)c(=O)n3C)c1OC` (stereo not given), the viability came out at 98.5%.

For `CCN1C(=O)c2ccccc2S(=O)c2ccc(C(=O)NC3CC3)cc21` (stereo not given), the viability worked out at 100%.

Turning to `CCOC(=O)CCc1c(C)nc2cc(-c3ccc(F)cc3)[nH]n2c1=O`, the viability stood at 97%.

As to `CCC(C)(C(=O)NC1CCCC1)N(Cc1cccs1)C(C)=O` (stereo not given), the viability came out at 120%.

Regarding `COc1ccccc1NC(=O)C1(C)Cc2ccccc2C(=O)O1` (stereo not given), the viability worked out at 106%.

In the case of `COC(=O)c1sc(NC(=O)COc2ccccc2OC)nc1C`, the viability was determined as 99.5%.

As for `O=C(Nc1ccc2c(c1)OCCO2)NC1CCCCC1`, the viability was 126%.

`c1ccc2c(c1)nc(NCCN1CCOCC1)c1nncn12`: the viability amounted to 92%.

Turning to `O=C(c1ccc(Br)cc1)N1CCN(S(=O)(=O)c2ccccc2)CC1`, the viability is 113%.

As to `C/C=C/Cn1c(SCCCc2ccccc2)nc2c1c(=O)[nH]c(=O)n2C`, the viability is 89.5%.

As to `O=c1c2ccccc2nc(SCc2nc(-c3ccccc3)no2)n1-c1ccc(F)cc1`, the viability came to 90.5%.

For `Cn1c(=O)c2c(nc3sccn32)n(C)c1=O`, the viability was 106%.

`CCCCOc1ccc(-c2ncc(Cl)cn2)cc1`: the viability is 110%.

As to `CCOC(=O)c1ccc(N2Cc3cc(C)c(C)cc3C2)cc1O`, the viability is 95.5%.

`O=C(CSc1nc(-c2ccco2)cc(C(F)(F)F)n1)NCCCn1ccnc1`: the viability worked out at 94%.

Turning to `COc1cccc(NC(=O)CSc2nnc(Cc3cccn3C)n2-c2ccc(F)cc2)c1`, the viability came to 94.5%.

Consider `CCOC(=O)c1ccc(-n2c(C)nc3c(cnn3-c3ccccc3C)c2=O)cc1`, for which the viability stood at 94%.

As to `CCOC(=O)C1=C(C)N(C)C(=O)NC1c1ccccc1OC` (stereo not given), the viability was found to be 97%.

Turning to `Cc1ccc(CSc2nc3c(c(=O)[nH]2)CCC3)cc1`, the viability amounted to 86.5%.

With `CCOC(=O)c1c(C)n(C)c2c(C)cc(O)c(OC(C)=O)c12`, the viability stood at 93%.

Consider `Cc1ccccc1NC(=O)C1CCCN(S(=O)(=O)c2cnc[nH]2)C1` (stereo not given), for which the viability was 85.5%.

Turning to `O=C(NCc1ccc(F)cc1)c1cc2ccccn2n1`, the viability is 84%.

Take `CCCNC(=O)C1CCN(S(=O)(=O)c2ccc3nc4c(c(C(=O)O)c3c2)CCCCC4)CC1`: the viability worked out at 99%.

On to `COc1ccc2[nH]c(C)c(CCN3C(=O)OC(C)(C)C3(C)O)c2c1` (stereo not given), for which the viability came to 100%.

On to `COc1ccc(N(CC(=O)Nc2ccc3c(c2)OCO3)S(=O)(=O)c2c(C)nn(C)c2C)cc1`, for which the viability came out at 90.5%.

Consider `Cc1onc(-c2ccccc2Cl)c1C(=O)Nc1cnn(Cc2ccccc2)c1`, for which the viability was 88.5%.

On to `CCOCCCNC(=O)CN1CCN(Cc2ccccc2C)C1=O`, for which the viability amounted to 83.5%.

As for `CCN1C(=O)c2cccc3c(NC(=O)c4ccc(S(=O)(=O)N(C)C)cc4)ccc1c23`, the viability was found to be 86%.

Consider `O=C(Nc1cccc2ccccc12)c1ccc(Br)o1`, for which the viability is 120%.

For `c1ccc(-c2cn3cccnc3n2)cc1`, the viability amounted to 118%.

The record behind these values is PubChem BioAssay.
